# Measurements taken from PMC7862700, “An all-to-all approach to the identification of sequence-specific readers for epigenetic DNA modifications on cytosine”.
# Legend:
# Test in all cases: DAPPL (digital affinity profiling via proximity ligation, sequencing); 10 mM Tris-HCl pH 7.5, 50 mM NaCl, 1 mM DTT, 4% glycerol, room temperature, 30 min; GST-TFs on glutathione beads, 16-mer random dsDNA library, 0.1% formaldehyde crosslink after washing; high values mean tight binding
# Conditions in all cases: protein: recombinant; tags: N-terminal GST; dsDNA, one strand shown
# FLI1 = biological target: T1, FLI1 (Homo sapiens, UniProt Q01543 1-452)
# T1 sequence: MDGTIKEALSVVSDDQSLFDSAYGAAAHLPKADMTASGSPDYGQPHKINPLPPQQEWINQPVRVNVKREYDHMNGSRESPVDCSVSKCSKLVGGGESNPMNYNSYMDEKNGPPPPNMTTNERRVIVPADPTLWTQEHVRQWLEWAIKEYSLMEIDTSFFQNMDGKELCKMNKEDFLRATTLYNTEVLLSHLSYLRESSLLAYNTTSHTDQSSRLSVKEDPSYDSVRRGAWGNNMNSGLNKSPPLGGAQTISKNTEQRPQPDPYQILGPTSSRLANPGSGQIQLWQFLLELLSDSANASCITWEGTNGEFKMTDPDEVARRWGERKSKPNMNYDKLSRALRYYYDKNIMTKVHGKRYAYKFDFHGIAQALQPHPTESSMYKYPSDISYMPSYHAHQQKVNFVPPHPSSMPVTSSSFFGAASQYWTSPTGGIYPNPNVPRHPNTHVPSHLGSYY
# Procedure, shortened: (§1)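 After expression in yeast as GST fusions, human transcription factors were bound to glutathione beads, DNA-barcoded and mixed with a tag-only sample. The pools were incubated with 200 nmole of a 16-mer random double-stranded DNA library in Tris/NaCl/DTT/glycerol buffer (30 min, room temperature), washed and crosslinked with 0.1% formaldehyde. Proximity ligation with BsaI/T4 ligase ran for 1 h at 37 °C, before PCR amplification and sequencing on an Illumina NextSeq500. Binding signal is a hexamer's read frequency for a factor divided by its frequency for the tag-only sample.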
# ELK1 = biological target: T2, ELK1 (Homo sapiens, UniProt P19419 1-428)
# T2 sequence: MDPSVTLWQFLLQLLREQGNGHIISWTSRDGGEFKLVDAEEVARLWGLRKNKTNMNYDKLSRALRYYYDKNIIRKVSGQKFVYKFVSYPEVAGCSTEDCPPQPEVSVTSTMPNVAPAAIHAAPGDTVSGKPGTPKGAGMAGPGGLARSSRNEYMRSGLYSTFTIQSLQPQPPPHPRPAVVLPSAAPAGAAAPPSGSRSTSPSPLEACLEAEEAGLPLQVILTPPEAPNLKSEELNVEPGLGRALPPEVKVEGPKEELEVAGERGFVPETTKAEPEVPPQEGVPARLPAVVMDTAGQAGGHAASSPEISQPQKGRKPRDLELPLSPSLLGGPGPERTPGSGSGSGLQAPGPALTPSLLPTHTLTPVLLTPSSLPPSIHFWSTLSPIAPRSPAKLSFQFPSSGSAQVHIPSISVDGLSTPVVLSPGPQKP
# Procedure, shortened: as §1
# GABPA = biological target: T3, GABPA (Homo sapiens, UniProt Q06546 1-454)
# T3 sequence: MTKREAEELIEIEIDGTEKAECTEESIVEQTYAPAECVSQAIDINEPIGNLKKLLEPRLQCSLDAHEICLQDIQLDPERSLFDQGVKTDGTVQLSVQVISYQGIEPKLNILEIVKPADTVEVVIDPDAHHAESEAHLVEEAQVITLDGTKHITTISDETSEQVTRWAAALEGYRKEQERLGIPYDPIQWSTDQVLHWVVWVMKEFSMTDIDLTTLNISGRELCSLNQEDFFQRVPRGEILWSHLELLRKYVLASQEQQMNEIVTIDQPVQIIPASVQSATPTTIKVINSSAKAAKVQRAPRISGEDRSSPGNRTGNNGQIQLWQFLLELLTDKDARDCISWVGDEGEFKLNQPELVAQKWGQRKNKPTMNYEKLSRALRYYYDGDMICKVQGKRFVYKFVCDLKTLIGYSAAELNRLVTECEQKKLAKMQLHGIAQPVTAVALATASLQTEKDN
# Procedure, shortened: as §1
# ELK4 = biological target: T4, ELK4 (Homo sapiens, UniProt P28324-2 1-405)
# T4 sequence: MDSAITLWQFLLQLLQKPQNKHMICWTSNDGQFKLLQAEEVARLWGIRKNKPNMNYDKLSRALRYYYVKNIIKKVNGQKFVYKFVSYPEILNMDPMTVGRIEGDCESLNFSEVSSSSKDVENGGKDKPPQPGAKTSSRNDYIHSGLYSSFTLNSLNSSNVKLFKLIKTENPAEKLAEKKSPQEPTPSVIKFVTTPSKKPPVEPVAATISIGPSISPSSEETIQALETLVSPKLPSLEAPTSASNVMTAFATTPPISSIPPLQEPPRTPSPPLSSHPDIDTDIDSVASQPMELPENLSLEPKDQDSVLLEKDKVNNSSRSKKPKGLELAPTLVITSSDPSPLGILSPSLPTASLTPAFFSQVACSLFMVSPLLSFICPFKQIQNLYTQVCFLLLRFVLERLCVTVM
# Procedure, shortened: as §1
# ERF = biological target: T5, ERF (Homo sapiens, UniProt P50548 1-548)
# T5 sequence: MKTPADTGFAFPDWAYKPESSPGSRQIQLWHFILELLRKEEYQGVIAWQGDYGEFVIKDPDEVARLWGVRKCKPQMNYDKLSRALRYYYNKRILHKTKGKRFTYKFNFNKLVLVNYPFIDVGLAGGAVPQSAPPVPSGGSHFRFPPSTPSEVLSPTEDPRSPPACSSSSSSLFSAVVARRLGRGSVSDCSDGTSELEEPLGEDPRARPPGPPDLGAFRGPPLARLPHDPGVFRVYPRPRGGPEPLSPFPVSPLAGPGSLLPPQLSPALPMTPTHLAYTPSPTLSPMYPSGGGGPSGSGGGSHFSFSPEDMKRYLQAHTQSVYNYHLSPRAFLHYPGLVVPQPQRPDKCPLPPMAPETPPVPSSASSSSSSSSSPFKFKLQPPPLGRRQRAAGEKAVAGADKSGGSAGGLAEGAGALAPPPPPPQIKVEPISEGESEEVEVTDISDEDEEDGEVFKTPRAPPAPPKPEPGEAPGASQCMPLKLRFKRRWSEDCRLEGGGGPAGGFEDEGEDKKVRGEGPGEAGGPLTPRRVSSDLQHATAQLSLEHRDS
# Procedure, shortened: as §1
# ETV3L = biological target: T6, ETV3L (Homo sapiens, UniProt Q6ZN32 1-361)
# T6 sequence: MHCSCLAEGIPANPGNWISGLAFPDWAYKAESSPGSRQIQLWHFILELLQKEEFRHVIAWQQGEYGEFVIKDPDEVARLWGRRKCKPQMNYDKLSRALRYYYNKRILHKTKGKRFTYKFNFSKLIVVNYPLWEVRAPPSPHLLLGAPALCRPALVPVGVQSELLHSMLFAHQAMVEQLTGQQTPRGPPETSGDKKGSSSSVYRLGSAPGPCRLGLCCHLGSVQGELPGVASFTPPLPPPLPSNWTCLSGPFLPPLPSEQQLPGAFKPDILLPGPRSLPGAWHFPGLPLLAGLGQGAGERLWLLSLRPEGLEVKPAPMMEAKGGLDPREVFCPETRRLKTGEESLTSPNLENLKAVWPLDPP
# Procedure, shortened: as §1
# ETV7 = biological target: T7, ETV7 (Homo sapiens, UniProt Q9Y603 1-341)
# T7 sequence: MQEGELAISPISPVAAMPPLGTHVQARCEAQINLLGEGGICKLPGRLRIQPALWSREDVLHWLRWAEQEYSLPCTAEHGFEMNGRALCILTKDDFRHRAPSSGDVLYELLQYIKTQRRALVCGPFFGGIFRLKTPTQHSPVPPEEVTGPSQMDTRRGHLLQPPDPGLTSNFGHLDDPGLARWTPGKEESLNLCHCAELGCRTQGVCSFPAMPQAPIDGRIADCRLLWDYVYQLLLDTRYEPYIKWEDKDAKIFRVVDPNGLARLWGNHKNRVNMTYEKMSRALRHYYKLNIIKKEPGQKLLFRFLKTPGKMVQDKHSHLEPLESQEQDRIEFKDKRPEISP
# Procedure, shortened: as §1
# ELF1 = ELF1 (Homo sapiens, UniProt P32519 1-619)
# Procedure, shortened: as §1
# SPIB = SPIB (Homo sapiens, UniProt Q01892 1-262)
# Procedure, shortened: as §1
# ELF3 = biological target: T8, ELF3 (Homo sapiens, UniProt P78545 1-371)
# T8 sequence: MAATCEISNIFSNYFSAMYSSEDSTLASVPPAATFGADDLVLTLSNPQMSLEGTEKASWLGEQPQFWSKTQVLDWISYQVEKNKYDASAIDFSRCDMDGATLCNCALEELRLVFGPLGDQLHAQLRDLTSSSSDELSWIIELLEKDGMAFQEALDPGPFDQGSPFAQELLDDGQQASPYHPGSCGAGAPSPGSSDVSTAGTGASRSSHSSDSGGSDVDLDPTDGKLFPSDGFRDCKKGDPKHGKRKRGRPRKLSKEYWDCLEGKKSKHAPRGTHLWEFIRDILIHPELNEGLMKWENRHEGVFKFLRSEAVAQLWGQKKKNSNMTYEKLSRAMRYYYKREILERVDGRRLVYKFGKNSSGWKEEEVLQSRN
# Procedure, shortened: as §1
# ETV1 = ETV1 (Homo sapiens, UniProt P50549 1-477)
# Procedure, shortened: as §1
# ETS2 = biological target: T9, ETS2 (Homo sapiens, UniProt P15036 1-469)
# T9 sequence: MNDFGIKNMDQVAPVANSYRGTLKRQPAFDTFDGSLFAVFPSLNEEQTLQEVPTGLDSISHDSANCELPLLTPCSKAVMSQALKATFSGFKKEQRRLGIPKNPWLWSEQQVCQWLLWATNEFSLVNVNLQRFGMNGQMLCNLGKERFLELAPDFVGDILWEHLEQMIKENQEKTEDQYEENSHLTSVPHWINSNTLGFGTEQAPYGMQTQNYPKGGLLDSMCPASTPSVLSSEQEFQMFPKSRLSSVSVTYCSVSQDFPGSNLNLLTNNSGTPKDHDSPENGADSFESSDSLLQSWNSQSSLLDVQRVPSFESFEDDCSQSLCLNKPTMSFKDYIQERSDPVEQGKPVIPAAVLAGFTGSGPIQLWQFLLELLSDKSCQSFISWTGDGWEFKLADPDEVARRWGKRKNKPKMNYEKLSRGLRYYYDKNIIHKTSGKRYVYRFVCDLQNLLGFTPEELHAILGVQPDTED
# Procedure, shortened: as §1
# SPDEF = biological target: T10, SPDEF (Homo sapiens, UniProt O95238 1-335)
# T10 sequence: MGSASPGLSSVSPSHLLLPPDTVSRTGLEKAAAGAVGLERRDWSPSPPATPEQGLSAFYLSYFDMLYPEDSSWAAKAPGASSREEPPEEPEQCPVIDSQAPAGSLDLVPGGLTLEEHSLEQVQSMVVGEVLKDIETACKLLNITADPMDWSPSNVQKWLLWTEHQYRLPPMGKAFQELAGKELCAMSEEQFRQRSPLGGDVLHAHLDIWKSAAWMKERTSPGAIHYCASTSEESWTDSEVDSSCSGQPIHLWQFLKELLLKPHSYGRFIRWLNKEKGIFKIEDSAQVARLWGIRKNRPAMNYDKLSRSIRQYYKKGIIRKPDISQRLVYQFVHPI
# Procedure, shortened: as §1
# ELF5 = biological target: T11, ELF5 (Homo sapiens, UniProt Q9UKW6-2 1-255)
# T11 sequence: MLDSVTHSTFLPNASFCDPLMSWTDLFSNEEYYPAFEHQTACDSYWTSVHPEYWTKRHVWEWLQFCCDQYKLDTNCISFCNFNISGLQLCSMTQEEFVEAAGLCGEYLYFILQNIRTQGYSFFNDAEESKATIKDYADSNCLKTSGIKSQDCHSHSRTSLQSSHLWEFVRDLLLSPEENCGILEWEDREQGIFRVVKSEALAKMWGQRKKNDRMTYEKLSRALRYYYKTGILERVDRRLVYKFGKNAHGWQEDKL
# Procedure, shortened: as §1
# ETV3 = biological target: T12, ETV3 (Homo sapiens, UniProt P41162-2 1-143)
# T12 sequence: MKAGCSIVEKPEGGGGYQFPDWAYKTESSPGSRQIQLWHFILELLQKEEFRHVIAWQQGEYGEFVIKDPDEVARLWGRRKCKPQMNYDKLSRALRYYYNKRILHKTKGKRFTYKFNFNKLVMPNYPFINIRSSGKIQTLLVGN
# Procedure, shortened: as §1
# Chain of ELF1 (P32519 whole entry): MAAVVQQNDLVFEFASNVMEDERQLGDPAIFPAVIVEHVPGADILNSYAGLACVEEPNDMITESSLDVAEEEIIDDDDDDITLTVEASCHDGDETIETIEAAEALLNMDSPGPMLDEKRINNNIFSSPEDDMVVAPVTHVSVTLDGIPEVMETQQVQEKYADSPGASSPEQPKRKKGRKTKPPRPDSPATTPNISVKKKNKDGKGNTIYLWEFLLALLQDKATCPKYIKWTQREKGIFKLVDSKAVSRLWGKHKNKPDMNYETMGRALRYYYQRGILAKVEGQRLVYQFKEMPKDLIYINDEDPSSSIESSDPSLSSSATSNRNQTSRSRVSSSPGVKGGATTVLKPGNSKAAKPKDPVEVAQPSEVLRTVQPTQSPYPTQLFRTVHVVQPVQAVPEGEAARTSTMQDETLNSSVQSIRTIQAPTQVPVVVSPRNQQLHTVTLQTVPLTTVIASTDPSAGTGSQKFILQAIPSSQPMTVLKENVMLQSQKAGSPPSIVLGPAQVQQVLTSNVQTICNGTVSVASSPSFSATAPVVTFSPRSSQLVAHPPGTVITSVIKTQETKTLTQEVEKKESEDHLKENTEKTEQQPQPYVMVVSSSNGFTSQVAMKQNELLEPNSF
# Chain of ETV1 (P50549 whole entry): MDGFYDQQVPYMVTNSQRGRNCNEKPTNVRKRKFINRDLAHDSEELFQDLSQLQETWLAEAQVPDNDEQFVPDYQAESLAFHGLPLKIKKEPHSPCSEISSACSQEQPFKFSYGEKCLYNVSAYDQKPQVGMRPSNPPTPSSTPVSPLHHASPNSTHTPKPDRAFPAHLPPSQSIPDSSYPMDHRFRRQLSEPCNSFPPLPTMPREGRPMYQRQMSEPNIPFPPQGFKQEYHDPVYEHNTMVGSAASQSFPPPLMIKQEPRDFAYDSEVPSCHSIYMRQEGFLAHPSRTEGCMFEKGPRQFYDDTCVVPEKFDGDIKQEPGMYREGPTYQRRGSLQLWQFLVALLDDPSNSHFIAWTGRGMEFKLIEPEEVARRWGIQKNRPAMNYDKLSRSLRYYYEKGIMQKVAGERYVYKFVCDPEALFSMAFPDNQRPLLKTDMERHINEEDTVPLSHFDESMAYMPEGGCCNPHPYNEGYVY
# Chain of SPIB (Q01892 whole entry): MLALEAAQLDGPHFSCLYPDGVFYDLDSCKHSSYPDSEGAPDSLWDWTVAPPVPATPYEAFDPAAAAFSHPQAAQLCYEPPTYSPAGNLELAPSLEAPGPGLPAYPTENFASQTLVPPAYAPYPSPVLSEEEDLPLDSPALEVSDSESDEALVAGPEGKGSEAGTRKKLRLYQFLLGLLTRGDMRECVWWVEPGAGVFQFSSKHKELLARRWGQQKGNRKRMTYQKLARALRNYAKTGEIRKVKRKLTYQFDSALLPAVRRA
sequence,measurement,setting,value
CATTGA,binding signal,FLI1,"1.06 fold enrichment (6-mer frequency, TF over GST control)"
same,binding signal,ELK1,"1.05 fold enrichment (6-mer frequency, TF over GST control)"
same,binding signal,GABPA,"1 fold enrichment (6-mer frequency, TF over GST control)"
same,binding signal,ELK4,"1.11 fold enrichment (6-mer frequency, TF over GST control)"
same,binding signal,ERF,"1 fold enrichment (6-mer frequency, TF over GST control)"
same,binding signal,ETV3L,"1.01 fold enrichment (6-mer frequency, TF over GST control)"
same,binding signal,ETV7,"1.01 fold enrichment (6-mer frequency, TF over GST control)"
GGATGG,binding signal,FLI1,"1.02 fold enrichment (6-mer frequency, TF over GST control)"
same,binding signal,ELF1,"1.05 fold enrichment (6-mer frequency, TF over GST control)"
same,binding signal,SPIB,"1.03 fold enrichment (6-mer frequency, TF over GST control)"
same,binding signal,ELF3,"1.13 fold enrichment (6-mer frequency, TF over GST control)"
same,binding signal,ETV1,"1.13 fold enrichment (6-mer frequency, TF over GST control)"
same,binding signal,ERF,"1.05 fold enrichment (6-mer frequency, TF over GST control)"
same,binding signal,ETV3L,"1.08 fold enrichment (6-mer frequency, TF over GST control)"
same,binding signal,ETS2,"1.03 fold enrichment (6-mer frequency, TF over GST control)"
same,binding signal,SPDEF,"1.09 fold enrichment (6-mer frequency, TF over GST control)"
same,binding signal,ETV7,"1.06 fold enrichment (6-mer frequency, TF over GST control)"
same,binding signal,ELF5,"1.03 fold enrichment (6-mer frequency, TF over GST control)"
GTCCAA,binding signal,FLI1,"1.03 fold enrichment (6-mer frequency, TF over GST control)"
same,binding signal,ELF1,"1.03 fold enrichment (6-mer frequency, TF over GST control)"
same,binding signal,ETV7,"1.01 fold enrichment (6-mer frequency, TF over GST control)"
same,binding signal,ETV3,"1.04 fold enrichment (6-mer frequency, TF over GST control)"
